TDP1 inh = inhibitors of human tyrosyl-DNA phosphodiesterase TDP1 | Q9NUW8 | recombinant TDP1, AlphaScreen DNA substrate cleavage | Potency, µM (highest dose often 130 µM), for the others: at the top dose activity change, negative = inhibition, usual class: inhibitors | 350,000 compounds, 0.28% hits | AID 485290; further: potency means the concentration at half of the fitted maximal effect; nearly all actives have a fitted effect of over 40% in size
Target sequence (Q9NUW8 whole entry, looked up): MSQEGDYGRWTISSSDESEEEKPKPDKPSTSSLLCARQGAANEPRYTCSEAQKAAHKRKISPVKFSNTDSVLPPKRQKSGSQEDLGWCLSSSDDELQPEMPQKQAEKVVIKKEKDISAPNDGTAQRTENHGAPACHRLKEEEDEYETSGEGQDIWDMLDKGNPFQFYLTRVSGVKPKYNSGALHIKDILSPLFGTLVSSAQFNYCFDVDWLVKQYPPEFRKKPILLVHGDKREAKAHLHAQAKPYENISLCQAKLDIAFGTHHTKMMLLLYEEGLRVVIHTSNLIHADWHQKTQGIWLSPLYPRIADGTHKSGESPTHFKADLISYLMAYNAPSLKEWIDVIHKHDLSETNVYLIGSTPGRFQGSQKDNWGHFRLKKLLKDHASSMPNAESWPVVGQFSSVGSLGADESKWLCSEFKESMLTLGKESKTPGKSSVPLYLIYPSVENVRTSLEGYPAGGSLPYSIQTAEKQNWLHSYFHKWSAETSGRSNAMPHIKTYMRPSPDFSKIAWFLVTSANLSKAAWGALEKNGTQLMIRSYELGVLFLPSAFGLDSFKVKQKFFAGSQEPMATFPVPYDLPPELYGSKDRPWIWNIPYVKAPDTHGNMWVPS
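Recombinant human Tdp1 (E. coli-expressed, 1 nM final) preincubated with compounds 15 min at room temperature, then 5'-biotin/3'-phosphotyrosine-FITC DNA substrate (15 nM final) added for 5 min. AlphaScreen beads (10 ug/ml final) added 10 min; cleavage lowers signal.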
ELG1 repair inh = blocks ELG1-dependent DNA repair in HEK293T cells | HEK293T ELG1-luciferase reporter, luminescence, 16 h; DNA damage induced by 5-fluorouridine | Potency, µM (doses to about 46.1 µM), inactives show top-dose activity change, negative = inhibition, most hits filed as inhibitors | 330,000 compounds, 2.3% hits | AID 504467; further: potency means the concentration at half of the fitted maximal effect; nearly all actives have a fitted effect of over 55% in size
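Reporter activity after DNA damage by 5-fluorouridine is monitored. Compound-treated cells incubate 16 hr at 37 °C, then ONE-Glo is added for 30 min before luminescence reading.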
TDP1 cell CPT = growth inhibition of DT40 Tdp1-/-;hTDP1 cells with camptothecin (screen for TDP1 inhibitors). 420,000 compounds, 12% hits. Potency, µM (highest dose often 46.2 µM), for inactives: top-dose activity change, negative = growth inhibition, hits mostly inhibitors. chicken DT40 Tdp1-/-;hTDP1 cells + 20 nM CPT, ATP luminescence, 48 h; further: potency means the concentration at half of the fitted maximal effect; nearly all actives have a fitted effect of over 55% in size
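Cell growth measured by CellTiter-Glo luminescence after a minimum 48 h, 37 C compound exposure with 20 nM CPT in Tdp1-knockout DT40 cells stably expressing hTDP1, seeded 400/well; qHTS titration format.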
IL1B secr inh = inhibitors of inflammasome signaling (IL-1 beta secretion); 360,000 compounds, 4.7% hits; THP-1 LPS/ATP IL-1B secretion, AlphaLISA, 16 h; active compounds read low; AID 743279; activity change, % at 57.5 µM; in the data active means activity change below about -50%; inconclusive means mostly about -30% to -49%
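Secreted IL-1B measured by AlphaLISA bead assay after 16 h compound exposure of THP-1 cells; compounds (final up to 57.5 uM) added 1 h before LPS (250 ng/mL) and ATP (1.25 mM) stimulation; lower signal means less secretion.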
DT40 TDP1 no CPT = qHTS for Inhibitors of human tyrosyl-DNA phosphodiesterase 1 (TDP1): qHTS in cells in absence of CPT. Potency, µM (top dose mostly 46.2 µM), without a hit: at the highest dose activity change, negative = growth inhibition, hits mostly inhibitors. AID 686978, 2013. DT40 Tdp1-/- hTDP1 cells, no CPT, ATP luminescence, 48 h. 420,000 compounds, 15% hits; further: potency means the concentration at half of the fitted maximal effect; nearly all actives have a fitted effect of over 55% in size
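Luminescent ATP content (CellTiter-Glo) served as the growth readout. Knockout chicken DT40 cells expressing human TDP1 were exposed to compounds without camptothecin for a minimum 48 hr at 37 °C.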
Giardia kill = kills Giardia lamblia | Giardia lamblia trophozoite viability | activity change, % at 7.66 µM, hits read low | 340,000 compounds, 0.15% hits | AID 540267; in the data active means activity change below about -80%; inconclusive means between about -30% and that limit;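 further: parasites exposed to compound for two days anaerobically before the ATP read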
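Luminescence from cellular ATP indicates surviving trophozoites (100 cells/well) following 48 hrs anaerobic compound treatment at 37 deg C; signal develops 15-30 min at room temperature.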
* hit, by the source's call; ? = inconclusive; nt = no result shown; [ ] = remark or other dose. In the library only some 19% were active in any assay of this set; here they are far more common. Unless noted, the call rests on the fitted dose curve; in most records, active means well fitted curve in the direction sought with a large enough effect; inconclusive means small, poorly fitted or top-dose-only effect, or another doubt; inactive means no such curve, though single readings can be large; an effect the other way counts as inactive or inconclusive. On the % scale 0 is the no-effect control and ±100 the full control effect.

SMILES	TDP1 inh	ELG1 repair inh	TDP1 cell CPT	IL1B secr inh	DT40 TDP1 no CPT	Giardia kill
Cc1c(C(=O)NCCCc2ccncc2)cnn1-c1ncc2c(n1)-c1ccccc1CC2	nt	nt	-5.3%[9.04 µM]	nt	?	nt
O=S(=O)(/C=C/c1ccccc1)N1CCC(n2c(C3CCCO3)nc3cccnc32)CC1 (stereo unspecified)	nt	nt	10.9%[9.04 µM]	nt	-14.8%	nt
CCC(CC)C(=O)N1CC(=O)Nc2ccc(F)cc2C1c1ccccc1 (stereo unspecified)	nt	?	6.3%	13.6	?	13.5
CC(=O)C1=CCC(c2ccc(F)cc2)N(S(=O)(=O)c2ccc(C)cc2)C1 (stereo unspecified)	nt	nt	?	-11.2	18.4µM*	nt
COc1cc(OC)c(NC(=O)C(C)n2nc(-c3ccc(C)c(C)c3)ccc2=O)cc1Cl (stereo unspecified)	6.8%	nt	14.6µM*	nt	13µM*	nt
COc1cc2c(cc1OC)C(C)N(C(=O)c1cc3c(s1)-c1c(C)cccc1OC3)CC2 (stereo unspecified)	0.0%	?	?	-0.7	16.4µM*	?
Cc1c(C(=O)N2CCN(c3ccc(F)cc3)CC2)sc2nc(-c3ccccc3)cn12	6.0%	0.5%	-24.9%	0.3	-27.9%	0.4
Clc1ccc(Cn2cc3c(n2)-c2cc4ccccc4n2C3)cc1	-2.6%	nt	?	nt	12.6µM*	11.1
COC(=O)C(C(C)C)N1CC(=O)c2ccccc2S1(=O)=O (stereo unspecified)	13.8%	nt	nt	nt	nt	-11.3
Cc1ccc(S(=O)(=O)N2CCCCC2)cc1NC(=O)CSc1ccc2c(c1)OCCO2	5.3%	-26.4%	23.1µM*	-8.0	?	10.6
O=C1[C@@H]2[C@H]3[C@H](O)[C@H](O)C/C(=N/OCc4ccccc4)[C@@H]3CC[C@H]2C(=O)N1c1ccc(F)cc1F	5.8%[21 µM]	nt	nt	nt	nt	nt
O=C(CSc1nnc2n(C3CCCC3)c(=O)c3ccccc3n12)N1CCCCCC1	4.8%	?	20.6µM*	-10.3	23.1µM*	-1.2
C[C@]12CCC(O)CC1=CCC1C2CC[C@]2(C)/C(=N\NC(N)=S)CCC12 (stereo partly specified)	nt	-16.1%	-12.9%	2.3	-20.6%	5.1
CC(C)Oc1ccc(CN2CCC2(C)C(=O)NCc2cccc3ccccc23)cc1 (stereo unspecified)	nt	nt	11.6µM*	-19.4	14.6µM*	nt
CCOC(=O)N1CCC(NC(=O)c2cnn(-c3ccc(C)cc3C)c2C2CCN(C(=O)OC(C)(C)C)CC2)CC1	1.1%	nt	-27.0%	nt	-24.2%	nt
C=CCn1c(SCC(=O)NCC)nnc1-c1cc2c(s1)CCC(CC)C2 (stereo unspecified)	-2.6%	?	23.1µM*	-12.2	16.4µM*	-3.2
COc1ccc(OC)c(-c2nc3c(C)n[nH]c(=O)c3[nH]2)c1	5.2%	6.51µM*	?	47.3	?	18.7
COc1cc(/C=C/c2onc(C)c2[N+](=O)[O-])cc(OC)c1OC	nt	nt	6.8%	13.9	-20.6%	?
O=S(=O)(CC(CN1CCCC1)N1CCCC1)c1ccc2ccccc2c1 (stereo unspecified)	2.4%	11.6µM*	3.26µM*	-107.1*	4.61µM*	-3.7
NC1=NC[C@H](Cc2ccccc2)N1CC1CCCCC1	nt	nt	10.3µM*	-12.8	11.6µM*	-16.3
O=C1CCc2cc(S(=O)(=O)Nc3ccccc3-c3ccccc3)ccc2N1	1.6%	nt	nt	nt	nt	nt
Cc1ccc(C)c(Cn2c(=O)n(CCCCC(=O)NCc3ccc4c(c3)OCO4)c(=O)c3ccccc32)c1	-0.9%	nt	?	nt	?	nt
CNc1cccc2c1C(=O)c1ccccc1C2=O	6.9%	?	-22.9%	-52.4*	?	-11.7
Cc1nc2ccccc2c(=O)n1Nc1cccc(Cl)c1	0.0%	10.2%	?	9.5	?	-9.5
CCN(Cc1ccccc1)C(=O)c1ccc(CNS(=O)(=O)c2ccc(C)cc2)cc1	2.6%	-23.7%	?	-16.0	?	7.6
SMILES	TDP1 inh	ELG1 repair inh	TDP1 cell CPT	IL1B secr inh	DT40 TDP1 no CPT	Giardia kill
NC(=O)[C@@H]1C[C@]2(NC(=O)NC2=O)c2cc(F)ccc2O1	nt	nt	14.7%	nt	-9.0%	nt
COc1cc(O)c(C(CCN2CCCC2)c2ccc(N(C)C)cc2)c(OC)c1 (stereo unspecified)	26.2%	8.2%	14.6µM*	-13.4	20.6µM*	-20.9
CCN(CC(=O)Nc1ccc(NC(C)=O)cc1)C(=O)c1c(C)nn(Cc2ccc(C)cc2)c1Cl	nt	nt	0.5%	-4.3	16.9%	-0.5
CCCCC(NC(=O)c1ccc(C#N)cc1)C(=O)NCCC (stereo unspecified)	-0.1%	16.6%	-23.1%	5.1	-19.9%	9.4
CCc1cccc(NC(=O)c2c(C)oc3ncnc(N4CCCCC4)c23)c1	4.2%	nt	13µM*	nt	9.2µM*	nt
O=C(Nc1ccc(Cl)c(Cl)c1)Nc1ccc(N2CCCC2)c(S(=O)(=O)Nc2ccccc2Cl)c1	3.0%	?	3.26µM*	-52.4*	4.11µM*	23.9
COc1cc2c(cc1OC)C(C)N(C(=O)c1cccs1)CC2 (stereo unspecified)	2.7%	?	?	-15.9	?	-14.8
O=C(C#Cc1ccccc1)c1ccccc1	nt	nt	0.731µM*	-108.2*	0.581µM*	nt
Cc1ccc(C)c(CN2CCCN(Cc3ccccc3C)S2(=O)=O)c1	-5.6%	nt	?	nt	?	nt
O=C(CNC(=O)c1ccncc1)N/N=C/c1cc(Br)ccc1O	-4.6%	-3.8%	-28.5%	52.9	-4.6%	-21.5
COc1ccc(CC(=O)Nc2ccc(S(=O)(=O)NC(C)C)cc2)cc1	0.0%	1.8%	?	23.1	?	-18.3
CC(C)C[C@H]1CN([C@@H](CC(C)C)CN2CCC[C@@H]2CN2C(=S)NC[C@@H]2Cc2ccc(O)cc2)C(=S)N1CCc1ccccc1	nt	nt	13µM*	?	9.2µM*	nt
COc1ccc(OCc2nnc(SCC(=O)c3c(N)n(C)c(=O)n(C)c3=O)n2-c2ccccc2F)cc1	-5.4%	13.4%	nt	nt	nt	nt
Cc1ccc(N=CC2=C(O)CC(c3ccc(Cl)cc3)CC2=O)cc1 (stereo unspecified)	-3.5%	-8.5%	-8.4%	-1.1	-27.4%	-7.7
COc1ccc(CCNc2oc(/C=C/c3cc(OC)c(OC)c(OC)c3)nc2C#N)cc1OC	0.0%	nt	13µM*	nt	11.6µM*	nt
CCn1c(CCn2c3ccccc3c3ccccc32)n[nH]c1=S	2.6%	-3.0%	14.6µM*	4.0	?	15.3
COc1c(C)cccc1C(=O)Nc1ccc(-c2nc3ccccc3s2)c(Cl)c1	-2.1%	nt	?	nt	11.6µM*	nt
